# According to PubChem BioAssay (NCI):
# This is part of a sample that, as a whole, favours compounds with a hit. Of some 83,000 tested, about 20% had one in any assay.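 The test compound was applied at a single concentration to cells in 96-well plates for 48 hours, and percent growth was recorded.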 Values without a mark were called inactive. The source made the active and inactive calls. Where a SMILES comes first, the peptide text is derived from it. [ ]: non-standard residue; d: D form. ξ: configuration not given here. ξD = NC(CC(=O)O)C(=O)O
# System: NCI-H460 lung
# Test: NCI-60 one-dose screen, 48 h (100 = growth as untreated, 0 = no growth, -100 = all killed)
# Details: 10 µM unless noted
# Description: Growth inhibition of the NCI-H460 human Non-Small Cell Lung tumor cell line is measured as a screen for anti-cancer activity. Cells are grown in 96 well plates and exposed to the test compound for 48 hours. Compounds are tested at a single concentration, which is 10^-5 M for most compounds. The reported endpoint is percent growth (GI% or GIPRCNT), where numbers from 0 - 100% represent growth inhibition, and numbers from -100% - 0 represent cell death. For example, a value of 40 represents 60% growth inhibition. A value of 0 means no net growth occurred over the course of the experiment. A value of -40 indicates 40% of cells at the beginning of the experiment died by the end of the experiment. A value of -100 means all cells are dead at the end of the experiment.
# NCI-60 Human Tumor Cell Lines Screen was performed using the standard one-dose NCI protocol, which is described in more detail at https://dtp.cancer.gov/discovery_development/nci-60/default.htm.
# Compounds with GIPRCNT values below 10 were considered active. Activity score was based on GIPRCNT using the following formula: […]
# Score is 0 for GIPRCNT values of 100 or above, 50 for GIPRCNT values of 0, and 100 for GIPRCNT values of -100.
row,Compound,growth
1,CC(/C=N/NC(N)=S)Cc1ccc(C(C)C)cc1 (stereo not given),82.8%
2,CCN(CC)c1ccc(/C=C\C(=O)c2ccc(NC(C)=O)cc2)cc1,82.2%
3,NNc1cccc([N+](=O)[O-])c1,108%
4,O=[N+]([O-])c1ccc([I+]c2ccccc2)cc1,4.38% (active)
5,CCOC(=O)C1=C(C(=O)c2ccccc2)C(c2cccc([N+](=O)[O-])c2)C(C(=O)c2ccccc2)=C(C(=O)OCC)N1,98.8%
6,CCCCCCCCCCCC[N+]1(CCCCCCCCCCCC)CCCC(C)C1 (stereo not given),-90.7% (active)
7,CC1C(c2ccccc2)OCCN1C(=S)Nc1ccc(S(=O)(=O)N2CCCCC2)cc1 (stereo not given),104%
8,CN(C)c1ccc(/C=C/c2nccc3ccccc23)cc1,74.3%
9,NC1=C(Br)C(=O)c2ncccc2C1=O,-73.9% (active)
10,Cc1ccc(Nc2ccc(O)c3c2C(=O)c2c(O)ccc(Nc4ccc(C)cc4)c2C3=O)cc1,105%
11,Nc1ccc(Oc2ccccc2)c(Cl)c1,106%
12,COc1c(C)c2c(c(O)c1C/C=C(\C)CCC(=O)O)C(=O)OC2,9.24% (active)
13,O=C1C(=O)c2cccnc2-c2ncccc21,-57.3% (active)
14,CN(C)c1ccc(/C=C/c2sc3ccc4ccccc4c3[n+]2C)cc1,-40.9% (active)
15,CCCCCC/C=C1\CCC(CN2CCCC2)C1=O (stereo not given),102%
16,O=[N+]([O-])/C(=C/c1ccccc1)c1ccccc1,102%
17,CC(=O)Nc1ccc(C(=O)CCl)cc1,80.9%
18,Oc1ccccc1N=Cc1ccccc1,94.4%
19,CC1(C)N=c2cc3c(cc2N1c1ccc(Cl)cc1)=Nc1ccccc1N3c1ccc(Cl)cc1,46.5%
20,CC(C)(C)c1ccc(CCO)cc1,109%

row,Compound,growth
1,Cn1c(-c2ccccc2)c(/C=C/C2=[N+](C)c3ccccc3C2(C)C)c2ccccc21,2.46% (active)
2,CCCCCCCCCCCC[S+](C)CC(=O)[O-] (stereo not given),54%
3,Cc1oc2c(C)c3oc(=O)cc(C)c3cc2c1CCl,91.8%
4,CC(CSc1n[nH]c(=S)s1)c1ccccc1 (stereo not given),114%
5,CCOC(=O)c1c(C)[nH]c2ccc(O)cc12,98.3%
6,CC(C)(C)c1ccc(O)c(Br)c1,95.6%
7,CC(=O)OC1CC2CCC1(C)C2(C)C (stereo not given),105%
8,Clc1ccc(Cc2nc3ccccc3s2)cc1,105%
9,CCCCCCCCCCCC[n+]1ccccc1 (tested in a mixture with another compound),0.69% (active)
10,Cc1cc(Br)c2nsnc2c1[N+](=O)[O-],2% (active)
11,CCCCCCCCCCCC1=NCCCN1CCCC,101%
12,COc1ccc(C(Cn2ccnc2)Sc2ccc(Cl)c(Cl)c2)cc1 (stereo not given),78.2%
13,CN(C)c1ccc(/C=C/c2cc[n+](C)c(/C=C/c3ccc(N(C)C)cc3)c2)cc1,10.6%
14,NCC(=O)NC(CC(=O)O)C(=O)O (stereo not given) (H-Gly-[ξD]-OH),110%
15,S=C=Nc1ccc(N2CCOCC2)cc1,99.8%
16,CCOc1ccc2c(c1)/C(=C\C=C\C1CC(C)C3CC(OCC)CCC3N1CC)CC(C)N2CC (stereo not given),8.11% (active)
17,CCC[CH2][Sn]1([CH2]CCC)[O]C2C(CO)OC(n3ccc(N)nc3=O)C2[O]1 (stereo not given),12.1%
18,CCOC(=O)c1cc(CC)sc1NC(=O)CC(C)=O,50.9%
19,COC1CC(C)C(OC)c2cc(O)cc(c2O)NC(=O)/C(C)=C/C=C\C(C)C(OC(N)=O)/C(C)=C\C(C)C1OC (stereo not given),9.42% (active)
20,Cc1nc([N+](=O)[O-])c(Sc2nncc(-c3ccccc3)n2)n1C,110%
